The structures appear in SMILES notation. About 79,000 compounds went through this panel and 15% of them were active in at least one assay; those are over-represented in the sample as a whole. A number with no mark means an inactive call. Active and inactive are the calls of the source. Cut-off read from the data, not from the text of the source: active = growth inhibition above about 70%; inactive = the rest.

A short description of assay [1]: NCI Yeast Anticancer Drug Screen. Data for the rad50 strain (AID 155).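 Note: 0% = growth of vehicle-only cultures of the same strain.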 To be noted: S. cerevisiae rad50 strain growth inhibition, hits give high values. In a few lines:
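Readout: growth inhibition relative to vehicle-treated cultures. Compound exposure was carried out in a genetically defined yeast strain deficient in DNA damage repair.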

A short description of assay [2]: NCI Yeast Anticancer Drug Screen. Data for the mec2-1 strain (AID 157). Conditions: S. cerevisiae mec2-1 strain, hits give high values. The method, boiled down:
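Each compound was tested on mec2-1 yeast, a strain altered in DNA damage repair or cell cycle control. Growth inhibition is reported relative to vehicle.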

Assay [3] in a line: NCI Yeast Anticancer Drug Screen. Data for the sgs1 mgt1 strain (AID 161).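 Note: 0% = growth of cultures given vehicle only.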 To be noted: S. cerevisiae sgs1 mgt1 strain, hits give high values. In a few lines: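 Test agents were incubated with a DNA-repair-mutant yeast strain. Growth was then read and compared against vehicle-treated controls.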
A short description of assay [4]: NCI Yeast Anticancer Drug Screen. Data for the cln2 rad14 strain (AID 165).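 Note: 0% = growth equal to vehicle treated cultures.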 Conditions: S. cerevisiae cln2 rad14 strain, hits give high values. The method, boiled down:
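Test compounds were added to cln2 rad14 yeast cultures; inhibition of growth was then determined by comparison with vehicle treatment.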

The nature of assay [5]: NCI Yeast Anticancer Drug Screen. Data for the bub3 strain (AID 167). To be noted: S. cerevisiae bub3 mutant strain, hits give high values. In a few lines: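 Readout: yeast growth inhibition, expressed relative to vehicle-only wells. The test organism is a mutant strain from a panel with lesions in DNA repair or checkpoint genes.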
Assay [6] in a line: NCI Yeast Anticancer Drug Screen. Data for the mlh1 rad18 strain (AID 175). Conditions: S. cerevisiae mlh1 rad18 strain growth inhibition, hits give high values. The method, boiled down:
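Inhibition values reflect reduced growth of mutant yeast versus vehicle-treated controls following compound exposure; the mutations affect DNA damage repair.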

The mark [7] stands for this setting: at 5.0 µM (retest, dose inferred, filed as 0.5).
Where [8] appears, read: at 50.0 µM (retest, dose inferred, filed as 5.0).

Turning to `CC(=O)c1c2c(cc3c1CC1(Cc4cc5c(cc4C1)C(=O)CCC5)C3)CCCC2` (stereo not given), the growth inhibition in assay [1] (setting [7]) was 34%; in assay [1] (setting [8]), 32%; in assay [1] (at 50.0 µM), -15.8%; in assay [2] (setting [7]) it was 23%; in assay [2] (setting [8]), 25%; in assay [2] (at 50.0 µM), -16%. Also, the growth inhibition is 22% in assay [3] (setting [7]); 27% in assay [3] (setting [8]); 8.95% in assay [3] (at 50.0 µM); 22% in assay [4] (setting [7]); 30% in assay [4] (setting [8]); 8.4% in assay [4] (at 50.0 µM). In addition, the growth inhibition in assay [5] (setting [7]) is 32%; in assay [5] (setting [8]), 33%; in assay [5] (at 50.0 µM) it was 6.25%; in assay [6] (setting [7]) it was 28%; in assay [6] (setting [8]), 29%; in assay [6] (at 50.0 µM) it was 13.8%.

In the case of `COc1cccc2c1C(=O)c1c(O)c3c(c(O)c1C2=O)C[C@@](O)(C(C)=O)C[C@@H]3OC1CC([N+]([O-])(Cc2ccccc2)Cc2ccccc2)C(O)C(C)O1` (stereo not given in full), the growth inhibition is 79% (active) in assay [1] (setting [7]); 95% (active) in assay [1] (setting [8]); 75.6% (active) in assay [1] (at 50.0 µM); 30% in assay [2] (setting [7]); 87% (active) in assay [2] (setting [8]); 23.9% in assay [2] (at 50.0 µM). Also, the growth inhibition was 48% in assay [3] (setting [7]); 88% (active) in assay [3] (setting [8]); 19.2% in assay [3] (at 50.0 µM); 23% in assay [4] (setting [7]); 70% (active) in assay [4] (setting [8]); 22.2% in assay [4] (at 50.0 µM). Further, the growth inhibition is 32% in assay [5] (setting [7]); 81% (active) in assay [5] (setting [8]); 31.7% in assay [5] (at 50.0 µM); 70% (active) in assay [6] (setting [7]); 92% (active) in assay [6] (setting [8]); 10.8% in assay [6] (at 50.0 µM).

Turning to `COc1ccc(C2COc3c(ccc(O)c3O)C2)cc1` (stereo not given), the growth inhibition in assay [1] (setting [7]) was 1%; in assay [1] (setting [8]), 99% (active); in assay [1] (at 50.0 µM), 93.3% (active); in assay [2] (setting [7]), 9%; in assay [2] (setting [8]) it was 99% (active); in assay [2] (at 50.0 µM) it was 97.3% (active). Besides, the growth inhibition in assay [3] (setting [7]) was -2%; in assay [3] (setting [8]), 97% (active); in assay [3] (at 50.0 µM), 94.7% (active); in assay [4] (setting [7]) it was 11%; in assay [4] (setting [8]), 98% (active); in assay [4] (at 50.0 µM), 89.2% (active). Besides, the growth inhibition is 11% in assay [5] (setting [7]); 98% (active) in assay [5] (setting [8]); 81.4% (active) in assay [5] (at 50.0 µM); 1% in assay [6] (setting [7]); 98% (active) in assay [6] (setting [8]); 96.8% (active) in assay [6] (at 50.0 µM).

`CCC(C)(C)C(=O)OCC(=O)c1ccc(-c2ccccc2)cc1`: the growth inhibition in assay [1] (setting [7]) is -15%; in assay [1] (setting [8]) it was -17%; in assay [1] (at 50.0 µM), -5.8%; in assay [2] (setting [7]), 5%; in assay [2] (setting [8]), -4%; in assay [2] (at 50.0 µM), 8.25%. Further, the growth inhibition was 2% in assay [3] (setting [7]); -3% in assay [3] (setting [8]); -7.4% in assay [3] (at 50.0 µM); 33% in assay [4] (setting [7]); -57% in assay [4] (setting [8]); -3.35% in assay [4] (at 50.0 µM). Also, the growth inhibition in assay [5] (setting [7]) is 29%; in assay [5] (setting [8]), 25%; in assay [5] (at 50.0 µM) it was 62.2%; in assay [6] (setting [7]), -11%; in assay [6] (setting [8]), -4%; in assay [6] (at 50.0 µM) it was 12.8%.

Regarding `Nc1ccc(C(=O)N/N=C\c2cccc3ccccc23)cc1`, the growth inhibition is 0% in assay [1] (setting [7]); -2% in assay [1] (setting [8]); 61.8% in assay [1] (at 50.0 µM); -3% in assay [2] (setting [7]); 13% in assay [2] (setting [8]); 60.6% in assay [2] (at 50.0 µM). For the same compound, the growth inhibition is 0% in assay [3] (setting [7]); 0% in assay [3] (setting [8]); 88.9% (active) in assay [3] (at 50.0 µM); -4% in assay [4] (setting [7]); 3% in assay [4] (setting [8]); 34.4% in assay [4] (at 50.0 µM). Besides, the growth inhibition is 6% in assay [5] (setting [7]); 22% in assay [5] (setting [8]); 50.8% in assay [5] (at 50.0 µM); -1% in assay [6] (setting [7]); 21% in assay [6] (setting [8]); 89.3% (active) in assay [6] (at 50.0 µM).

Consider `O=C(NC1CCN(Cc2ccccc2)CC1)c1ccccc1I`, for which the growth inhibition in assay [1] (setting [7]) is 48%; in assay [1] (setting [8]), 73% (active); in assay [1] (at 50.0 µM), 74.3% (active); in assay [2] (setting [7]), 38%; in assay [2] (setting [8]) it was 50%; in assay [2] (at 50.0 µM) it was 39.9%. The growth inhibition in assay [3] (setting [7]) is 80% (active); in assay [3] (setting [8]), 81% (active); in assay [3] (at 50.0 µM), 82.6% (active); in assay [4] (setting [7]) it was 83% (active); in assay [4] (setting [8]), 82% (active); in assay [4] (at 50.0 µM), 81% (active). The growth inhibition is 59% in assay [5] (setting [7]); 64% in assay [5] (setting [8]); 74% (active) in assay [5] (at 50.0 µM); 73% (active) in assay [6] (setting [7]); 76% (active) in assay [6] (setting [8]); 80.8% (active) in assay [6] (at 50.0 µM).

For the compound `O=C1c2ccccc2-c2cc3ccccc3nc21`, the growth inhibition was 28% in assay [1] (setting [7]); 89% (active) in assay [1] (setting [8]); 72.7% (active) in assay [1] (at 50.0 µM); 21% in assay [2] (setting [7]); 70% (active) in assay [2] (setting [8]); 60.8% in assay [2] (at 50.0 µM). For the same compound, the growth inhibition in assay [3] (setting [7]) was 15%; in assay [3] (setting [8]) it was 67%; in assay [3] (at 50.0 µM), 48.2%; in assay [4] (setting [7]), 23%; in assay [4] (setting [8]) it was 73% (active); in assay [4] (at 50.0 µM), 62.4%. In addition, the growth inhibition in assay [5] (setting [7]) is 15%; in assay [5] (setting [8]) it was 73% (active); in assay [5] (at 50.0 µM) it was 61.3%; in assay [6] (setting [7]) it was 16%; in assay [6] (setting [8]), 82% (active); in assay [6] (at 50.0 µM) it was 84.5% (active).

For the compound `CCOC(=O)C(C#N)c1cc(O)c(C(C#N)C(=O)OCC)cc1O` (stereo not given), the growth inhibition in assay [1] (setting [7]) is -2%; in assay [1] (setting [8]) it was -2%; in assay [1] (at 50.0 µM), -5.45%; in assay [2] (setting [7]) it was -3%; in assay [2] (setting [8]), -4%; in assay [2] (at 50.0 µM), 6.85%. Besides, the growth inhibition in assay [3] (setting [7]) is -4%; in assay [3] (setting [8]), -6%; in assay [3] (at 50.0 µM), -1.65%; in assay [4] (setting [7]), 0%; in assay [4] (setting [8]), -10%; in assay [4] (at 50.0 µM), 55.5%. Besides, the growth inhibition in assay [5] (setting [7]) is -1%; in assay [5] (setting [8]), -5%; in assay [5] (at 50.0 µM), 13.4%; in assay [6] (setting [7]) it was -2%; in assay [6] (setting [8]), -5%; in assay [6] (at 50.0 µM), -6.9%.

Turning to `Nc1c(/C=C/c2cc3ccc(C4=NCCN4)cc3[nH]2)[nH]c2cc(C3=NCCN3)ccc12`, the growth inhibition in assay [1] (setting [7]) is 78% (active); in assay [1] (setting [8]), 97% (active); in assay [1] (at 50.0 µM) it was 89.3% (active); in assay [2] (setting [7]), 41%; in assay [2] (setting [8]), 96% (active); in assay [2] (at 50.0 µM), 89% (active). Moreover, the growth inhibition is 36% in assay [3] (setting [7]); 94% (active) in assay [3] (setting [8]); 89.2% (active) in assay [3] (at 50.0 µM); 47% in assay [4] (setting [7]); 94% (active) in assay [4] (setting [8]); 89.5% (active) in assay [4] (at 50.0 µM). The growth inhibition in assay [5] (setting [7]) was 42%; in assay [5] (setting [8]), 92% (active); in assay [5] (at 50.0 µM) it was 86.5% (active); in assay [6] (setting [7]), 36%; in assay [6] (setting [8]), 96% (active); in assay [6] (at 50.0 µM), 90.5% (active).

In the case of `CCOC(=O)N1C=CC(=C2C(=C3C=CN(C(=O)OCC)C=C3)C(=C3C=CN(C(=O)OCC)C=C3)C2=C2C=CN(C(=O)OCC)C=C2)C=C1`, the growth inhibition was 55% in assay [1] (setting [7]); 95% (active) in assay [1] (setting [8]); 95.9% (active) in assay [1] (at 50.0 µM); -4% in assay [2] (setting [7]); 57% in assay [2] (setting [8]); 75.3% (active) in assay [2] (at 50.0 µM). For the same compound, the growth inhibition was -4% in assay [3] (setting [7]); 60% in assay [3] (setting [8]); 65.8% in assay [3] (at 50.0 µM); -3% in assay [4] (setting [7]); 52% in assay [4] (setting [8]); -0.55% in assay [4] (at 50.0 µM). The growth inhibition in assay [5] (setting [7]) was -4%; in assay [5] (setting [8]) it was 47%; in assay [5] (at 50.0 µM) it was 54.1%; in assay [6] (setting [7]), 1%; in assay [6] (setting [8]), 58%; in assay [6] (at 50.0 µM) it was 85.7% (active).

The values are drawn from PubChem BioAssay (NCI).
